Measured values as given in PubChem BioAssay (NCI).
Compounds without any hit were thinned out: in the full panel of roughly 83,000, 20% have a hit.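 The test compound was applied at a single concentration to cells in 96-well plates for 48 hours, and percent growth was recorded.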 Activity calls are given as the source filed them.

What follows are compounds tested on SK-MEL-5 melanoma (assay: NCI-60 one-dose screen, 48 h (100 = growth as untreated, 0 = no growth, -100 = all killed)). Conditions: 10 µM.
Experimental: Growth inhibition of the SK-MEL-5 human tumor cell line is measured as a screen for anti-cancer activity. Cells are grown in 96 well plates and exposed to the test compound for 48 hours. Compounds are tested at a single concentration, which is 10^-5 M for most compounds. The reported endpoint is percent growth (GI% or GIPRCNT), where numbers from 0 - 100% represent growth inhibition, and numbers from -100% - 0 represent cell death. For example, a value of 40 represents 60% growth inhibition. A value of 0 means no net growth occurred over the course of the experiment. A value of -40 indicates 40% of cells at the beginning of the experiment died by the end of the experiment. A value of -100 means all cells are dead at the end of the experiment.
NCI-60 Human Tumor Cell Lines Screen was performed using the standard one-dose NCI protocol, which is described in more detail at https://dtp.cancer.gov/discovery_development/nci-60/default.htm.
Compounds with GIPRCNT values below 10 were considered active. Activity score was based on GIPRCNT using the following formula: […]
Score is 0 for GIPRCNT values of 100 or above, 50 for GIPRCNT values of 0, and 100 for GIPRCNT values of -100.
In the case of `O=[N+]([O-])c1ccc(Cl)c(S(=O)(=O)O)c1`, the growth is reported as 104% (inactive).
With `CNC(=S)NC(C)(C)C` the growth was 93.6% (inactive).
For `NC(CSC(c1ccccc1)(c1ccccc1)c1ccccc1)C(=O)O` (stereo not given), the growth was 26.3% (inactive).
`N#Cc1ccc(NC(=O)Nc2cccc(C#N)c2)cc1` was tested, and the growth was 81.8% (inactive).
`O=C(Nc1ccccc1C(=O)NCC1CC1)c1cccs1` was tested, and the growth was 98.7% (inactive).
With `OC(c1ccccn1)C(O)c1ccccn1` (stereo not given) the growth was 106% (inactive).
`CCOc1ccc(/C=N/N=C(N)N)cc1OCC` was tested, and the growth was 98.5% (inactive).
`O=C(O)CCCC(=O)O` was tested, and the growth was 102% (inactive).
With `COc1ccc(-c2cc3c(nn2)-c2ccccc2C3=O)cc1` the growth was 85.3% (inactive).
With `C=CC(O)CCC` (stereo not given) the growth was 107% (inactive).
For `CC(C)CCOC(=O)c1ccccc1`, the growth was 105% (inactive).
For `CCOc1ccc(I)cc1`, the growth was 118% (inactive).
In the case of `Cc1cc(=O)cc(C)n1-c1ccccc1`, the growth is reported as 106% (inactive).
With `C=C1CC/C=C(\C)C(=O)C[C@@H]2[C@@H]1CC2(C)C` the growth was 106% (inactive).
With `CN(C)CCN(C)CC(C)(C)C(=O)/C=C/c1ccc(Cl)cc1` the growth was -24.9% (active).
`COCCCNC(=O)c1nnn2c1nc(N)c1cc(Cl)ccc12` was tested, and the growth was 98.4% (inactive).
`COc1cc(-c2ccc(NC(=O)NC3CC3)c(OC)c2)ccc1NC(=O)NC1CC1` was tested, and the growth was 47.6% (inactive).
For `CC1OC(Oc2c(-c3ccc(O)c(O)c3)oc3cc(O)cc(O)c3c2=O)C(O)C(O)C1O` (stereo not given), the growth was 91.8% (inactive).
`CCC(O)CC(CC)CO` (stereo not given) was tested, and the growth was 106% (inactive).
`COc1cccc(/C=N/NC(=S)NC2CC3CCC2C3)c1O` (stereo not given) was tested, and the growth was 67.8% (inactive).
In the case of `CCOC(=O)C(C#N)Cc1ccccc1` (stereo not given), the growth is reported as 117% (inactive).
In the case of `Cc1cc(NC(=O)CSCC(=O)O)no1`, the growth is reported as 101% (inactive).
In the case of `COC(=O)/C=C1\Sc2cc(F)ccc2NC1=O`, the growth is reported as 104% (inactive).
For `COc1ccccc1N=Nc1c(O)ccc2cc(S(=O)(=O)O)ccc12`, the growth was 103% (inactive).
`Cc1cc(C)c(CC(=O)O)c(C)c1` was tested, and the growth was 101% (inactive).
For `CC(=O)Nc1c(C)cc(C)cc1C`, the growth was 100% (inactive).
For `CN(C)CCN(Cc1ccccc1)c1ccccc1`, the growth was 105% (inactive).
In the case of `CC12CC3CC1C(C(=O)O2)C3C(=O)O` (stereo not given), the growth is reported as 104% (inactive).
In the case of `O=[N+]([O-])c1cccc(N=Nc2ccc(O)cc2O)c1`, the growth is reported as 74.2% (inactive).
With `c1ccc(Cc2ccccc2)cc1` the growth was 116% (inactive).
With `COc1cc(C(=O)N/N=C/c2cccc([N+](=O)[O-])c2)cc(OC)c1OC` the growth was 19% (inactive).
In the case of `CC(=O)c1c[nH]c2ccccc12`, the growth is reported as 103% (inactive).
`Cc1cc2nc(CC(=O)c3cccc([N+](=O)[O-])c3)c(=O)[nH]c2cc1C` was tested, and the growth was 97.9% (inactive).
For `Cc1ccc(S(=O)(=O)O)c(C)c1`, the growth was 105% (inactive).
In the case of `Clc1ccc(-c2n[nH]c3c2Cc2ccccc2-3)cc1Cl`, the growth is reported as 95.6% (inactive).
`Nc1nc(N)c2cc(S(=O)(=O)c3cccc(C(F)(F)F)c3)ccc2n1` was tested, and the growth was 28.3% (inactive).
With `CSC(=N\N=C\c1ccc(N(C)C)cc1)/N=C/N(C)C` the growth was 101% (inactive).
With `CN(C)CCC(=O)c1ccc(O)cc1` the growth was 99.9% (inactive).
`CCCCCCCCCCCCCC(=O)Oc1ccc[nH]c1=O` was tested, and the growth was 97.1% (inactive).
For `O=C(Cc1nc2ccc([N+](=O)[O-])cc2nc1CC(=O)c1ccccc1)c1ccccc1`, the growth was 55% (inactive).
